Screening data as filed in PubChem.
A selection: hits, their analogues and other compounds. The true share with any hit is near 3.6%.
AmpC detergent: blocks E. coli AmpC beta-lactamase in detergent assay. P00811. actives 0.041% (n = 370,000). AID 485294. AmpC hydrolysis of nitrocefin, absorbance 480 nm, 0.01% Triton. Potency, µM (top dose mostly 114 µM), for the others: at the highest dose activity change, negative = inhibition, most hits filed as inhibitors;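 further: 0% = no-compound wells and -100% = no-enzyme wells; nearly all actives have a fitted effect of over 25% in size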
Target sequence (P00811 whole entry, looked up): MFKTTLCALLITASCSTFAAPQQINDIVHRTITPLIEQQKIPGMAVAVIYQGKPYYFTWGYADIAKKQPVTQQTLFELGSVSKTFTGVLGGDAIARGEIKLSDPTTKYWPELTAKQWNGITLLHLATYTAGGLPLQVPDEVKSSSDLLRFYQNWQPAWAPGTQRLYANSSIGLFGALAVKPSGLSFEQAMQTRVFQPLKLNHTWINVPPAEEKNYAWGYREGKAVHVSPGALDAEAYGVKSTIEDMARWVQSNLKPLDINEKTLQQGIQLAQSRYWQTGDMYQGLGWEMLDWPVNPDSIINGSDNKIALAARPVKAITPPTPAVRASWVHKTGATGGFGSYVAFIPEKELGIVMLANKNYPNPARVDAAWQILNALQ
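AmpC (5.3 nM in the dispensed reagent) in 20 mM phosphate pH 7.0 with 0.01% (detergent screen) or 0.0001% Triton X-100 was preincubated with compounds for 15 min at room temperature. Nitrocefin was then added from an 800 uM solution, and hydrolysis was followed at 480 nm.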
AmpC no deterg: AmpC beta-lactamase inhibition without detergent; AmpC nitrocefin hydrolysis, absorbance 480 nm, 0.0001% Triton; Potency, µM (highest dose often 57.1 µM), for the others: at the highest dose activity change, negative = inhibition, hits mostly inhibitors; actives 0.52% (n = 330,000);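 further: plate controls were no compound for no effect and no enzyme for full effect; nearly all actives have a fitted effect of over 20% in size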
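AmpC (5.3 nM in the dispensed reagent) in 20 mM phosphate pH 7.0 with 0.01% (detergent screen) or 0.0001% Triton X-100 was preincubated with compounds for 15 min at room temperature. Nitrocefin was then added from an 800 uM solution, and hydrolysis was followed at 480 nm.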
FBPA Giardia inh: Giardia lamblia aldolase inhibition; purified Giardia FBPA; Potency, µM (doses to about 59.6 µM), without a hit: top-dose activity, negative = inhibition, hits mostly inhibitors; actives 0.71% (n = 290,000); further: nearly all actives have a fitted effect of over 55% in size
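40 nM FBPA preincubated 10 min at RT with compound (up to 57.5 uM final), then substrate plus GAPDH/TPI/NAD/arsenate coupling and diaphorase/resazurin added. Fluorescence read after 20 min at RT, 525/598 nm.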
Sm TGR inh: blocks Schistosoma mansoni thioredoxin glutathione reductase | AID 485364 | purified TGR, DTNB reduction, TNB absorbance 405 nm | Q962Y6 | Potency, µM (top dose mostly 114 µM), without a hit: top-dose activity change, negative = inhibition, actives largely listed as inhibitors | actives 3% (n = 360,000); further: nearly all actives have a fitted effect of over 60% in size
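TGR 20 nM + NADPH 100 uM (dispensed conc.), cpd preinc 15 min RT; start with NADPH (500 uM addition) then DTNB (15 mM addition). Kinetic TNB absorbance, 405 nm filter. Four-parameter Hill fit across titration.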
Active calls of the source: *; ? = inconclusive; . = not tested or not shown; [ ] = another dose, or the depositor's remark. The call rests on the fitted dose curve; in most records, active means well fitted curve in the direction sought with a large enough effect; inconclusive means small, poorly fitted or top-dose-only effect, or another doubt; inactive means no such curve, though single readings can be large; an effect the other way counts as inactive or inconclusive. Unless noted, on the % scale 0 is the no-effect control and ±100 the full control effect; potency means the concentration at half of the fitted maximal effect.

SMILES	AmpC detergent	AmpC no deterg	FBPA Giardia inh	Sm TGR inh
CCCSc1nnc(NC(=O)CSc2sc3c(O)cc(=O)[nH]c3c2C#N)s1	1%	-41%	?	40µM*
CC(=O)C(Cc1cccc(F)c1)(Cc1cccc(F)c1)C(C)=O	-6%	-12%[2.29 µM]	2%	-8%
Cc1cccc(C)c1OCc1n[nH]c(=S)o1	0%	-15%	-18%	32µM*
O=C(CSc1nccn1Cc1ccccc1)Nc1ccc2c(c1)OCCO2	2%	.	.	0%
CN(Cc1ccco1)c1ncnc2ccc(-c3ccoc3)cc12	-2%	4%	-10%	20µM*
CCOc1ccc(NC(=O)/C=C\C(=O)N(c2ccc(C(C)C)cc2)C(C(=O)NCc2ccco2)c2ccc(F)cc2)cc1 (stereo not given)	10%	.	.	56µM*
COC(=O)c1c(NC(=O)COC(=O)c2ccc(NC(=O)CC#N)cc2)sc2c1CCCCC2	2%	32µM*	3%	12%
CCOC(=O)c1c(C)c(C(=O)NCc2ccc(OC)cc2)c(C)n1CC	-5%	.	.	1%
COc1cccc(-n2nc(C(N)=O)c(O)cc2=O)c1	0%	-21%	-1%	6%
CCN1CCN(c2nc3ccccc3n3cnnc23)CC1	2%	-7%	3%	1%
Cc1ccc(NC(=O)CN2C(=O)N/C(=C/c3ccco3)C2=O)cc1	-22%	?	-24%	50µM*
O=C(O)C1Nc2c(O)cccc2C2C=CCC12 (stereo not given)	?	?	?	8.9µM*
Cc1ccc(CNC(=O)C2CCN(S(=O)(=O)c3cccs3)CC2)o1	4%	20%	4%	5.6µM*
Cn1nc(C(C)(C)C)cc1C(=O)Sc1cccc(Br)c1	4%	-16%	2%	13µM*
CCCCc1[nH]c(=O)c(C#N)c2c1CSC(C)(C)C2	?	-24%	-13%	32µM*
CC(=C/c1ccco1)/C=N/NC(=O)c1ccncc1	3%	-18%	?	45µM*
CCCOC(=O)c1sc2nc3c(cc2c1N)C(=O)CCC3	?	-21%	-1%	-2%
Cc1occc1-c1nnc(SCC(=O)c2ccc3c(c2)OCCO3)n1CC1CCCO1 (stereo not given)	-9%	3%	-6%	50µM*
Cc1ccc2cc(C(c3nnnn3C(C)(C)C)N3CCCCCC3)c(=O)[nH]c2c1 (stereo not given)	-17%	-3%	-12%	11µM*
O=C(CSc1nc2c(c(=O)n1-c1ccc(F)cc1)SCC2)NCc1ccco1	4%	-19%	1%	40µM*
O=C(NCC(c1cccnc1)N1CCc2ccccc21)C(=O)Nc1ccccc1F (stereo not given)	0%	.	.	0%
COc1ccc(Cn2c(S(=O)(=O)CC(N)=O)nc3ccccc32)cc1[N+](=O)[O-]	-1%	-13%	-8%	-18%
Cc1ccc(C)c(NC(=O)CSc2nc3nc(-c4cccs4)cc(C(F)(F)F)c3c(=O)[nH]2)c1	-1%	3.5µM*	17%	1%
COc1ccc(NS(=O)(=O)c2ccc3nc(COc4cccc5ccccc45)[nH]c3c2)cc1	-4%	4µM*	-5%	-9%
Cc1cccc(NC(=O)COc2coc(CN3CCN(c4ccccc4)CC3)cc2=O)c1	3%	-3%	.	?
SMILES	AmpC detergent	AmpC no deterg	FBPA Giardia inh	Sm TGR inh
CNC(=O)NC(=O)CN1C(=O)NC2(CCOc3ccccc32)C1=O (stereo not given)	-1%	-28%	.	-4%
FC(F)(F)c1cccc(N2CCN(C(=S)NC3CCCC3)CC2)c1	5%	0.25µM*	-2%	-9%
O=S(=O)(c1ccc(NC(=S)NCc2ccc(F)cc2)cc1)N1CCOCC1	-4%	-35%	.	?
CCCC(=O)Nc1ccc2c(c1)nc1n2CCN(CCOC)C1	3%	15%	?	20µM*
C=CCc1ccc(OC)cc1	4%	-4%	0%	-16%
C/C(=C\c1ccccc1)C(=O)NCc1ccco1	-12%	-13%	2%	-14%
Cc1ccccc1NC(=O)CSc1nc2c(oc3ccccc32)c(=O)n1-c1ccccc1F	-2%	.	.	-8%
O=C(NC(=S)NC1CCCc2ccccc21)c1ccco1 (stereo not given)	3%	-19%	-14%	?
COCCN(CCOC)c1nc(C)nc2c1nc(-c1ccccc1)n2CCN(C)C	.	.	-2%	.
Cc1cc2ccccc2n1CCNC(=O)c1ccc(Br)o1	-4%	27%	?	13µM*
O=[N+]([O-])c1cccc(N/N=C/c2cccc(O)c2O)c1	-11%	16µM*	?	-30%
CCN(CC)C(=O)CSc1nc2cc(S(=O)(=O)N3CCOCC3)ccc2n1CC	1%	17%	.	-11%
Cc1ccccc1-c1nc(CN2CCC(C(=O)N3CCC(C(N)=O)CC3)CC2)c(C)o1	?	11µM*	6%	-20%
CC1=CC(=O)c2c(O)ccc(O)c2C1=O	?	14µM*	?	?
O=C(NCc1ccco1)c1ccccc1	?	-21%	0%	5%
N#CC1=C(N)OC2=C(C(=O)CCC2)C1c1cc2c(cc1Br)OCO2 (stereo not given)	?	-41%	-1%	-2%
COc1ccccc1/C=c1\sc2nc(-c3ccco3)nn2c1=O	?	-32%	-10%	11µM*
COc1ccccc1NC(=O)C/C(C)=N/NC(=O)COc1c(Br)cc(Br)cc1OC	9%	85%	-1%	5%
COC(=O)C1=C(C)OC(N)=C(C#N)C1c1ccco1 (stereo not given)	1%	-7%	-5%	-29%
C#CCOc1ccccc1/C=N/NC(=O)c1ccccc1OCc1ccccc1	-9%	20µM*	.	-19%
C/C(=N\Nc1ccc([N+](=O)[O-])cc1)c1ccc(C#N)cc1	3%	-27%	-1%	0%
COc1ccc(/C=C(/CC(=O)Nc2ccccc2)c2nc3ccccc3s2)cc1	?	-33%	0%	2%
Nc1nc(CCl)nc(Nc2cccc3ccccc23)n1	9%	-15%	-5%	16µM*
CC(/C=C/C(=O)c1ccc(C)cc1)=C\c1ccccc1	?	-29%	-7%	2%
